From PubChem BioAssay (NCI)
Where “and” joins values, the source holds several entries; their conditions need not be identical. Equal values may be shown once. The panel holds about 79,000 compounds, 15% with a hit somewhere; the sample as a whole holds those more often. Unmarked numbers belong to inactive results. Calls of active or inactive are those of the source. Rule as the data show it: active = growth inhibition above about 70%; inactive = the rest.

test: NCI Yeast Anticancer Drug Screen. Data for the bub3 strain (AID 167); details: S. cerevisiae bub3 mutant strain, at 5.0 µM (retest, dose inferred, filed as 0.5), hits give high values
Procedure, shortened: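 Readout: yeast growth inhibition, expressed relative to vehicle-only wells. The test organism is a mutant strain from a panel with lesions in DNA repair or checkpoint genes.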

SMILES	growth inhibition
CCC[CH2][Sn]([CH2]CCC)([CH2]CCC)[O]C(=O)C(OC(C)=O)c1ccccc1 (stereo unspecified)	99% (active)
CC(C)(C)S(=O)(=O)O.[Ag]	100% (active)
COc1ccc2c(c1)C(OC)C1c3c(cc4c(c3-2)OCO4)CCN1C (stereo unspecified)	28%
Cc1nc([N+](=O)[O-])c(Sc2nncc(-c3ccccc3)n2)n1C	1%
CC1=CC(=O)C=CC1(C)C(Cl)(Cl)Cl (stereo unspecified)	-6%
C=C1C(=O)C2=CC1CCC(=O)C1(C)CCC(OC(C)=O)C(C)(C)C1CC2O (stereo unspecified)	15%
CCOc1ccc(C(CN2CCOCC2)C(C)=O)cc1OC (stereo unspecified)	-8%
COc1cc(/C=C2\SC(=S)N(/C=C/c3nc4ccccc4[nH]c3=O)C2=O)cc(OC)c1OC	-8%
O=[N+]([O-])c1ccc(C2N(Cc3ccc(Cl)cc3)CCN2Cc2ccc(Cl)cc2)cc1	78% (active)
O=[N+]([O-])/C(=C/c1ccccc1)c1ccccc1	100% (active)
c1ccc(-c2cc3cc4ccccc4cn3c2)cc1	53%
O=[N+]([O-])c1ccc2nc3ccccc3[n+]([O-])c2c1	50%
O=C(CBr)C(Br)C(Br)c1ccccc1 (stereo unspecified)	100% (active)
Nc1cccc2c1-c1ccccc1C2=O	1%

same assay, conditions: S. cerevisiae bub3 mutant strain, at 50.0 µM (retest, dose inferred, filed as 5.0), hits give high values

SMILES	growth inhibition
CCC[CH2][Sn]([CH2]CCC)([CH2]CCC)[O]C(=O)C(OC(C)=O)c1ccccc1 (stereo unspecified)	99% (active)
CC(C)(C)S(=O)(=O)O.[Ag]	99% (active)
COc1ccc2c(c1)C(OC)C1c3c(cc4c(c3-2)OCO4)CCN1C (stereo unspecified)	35%
Cc1nc([N+](=O)[O-])c(Sc2nncc(-c3ccccc3)n2)n1C	21%
CC1=CC(=O)C=CC1(C)C(Cl)(Cl)Cl (stereo unspecified)	2%
C=C1C(=O)C2=CC1CCC(=O)C1(C)CCC(OC(C)=O)C(C)(C)C1CC2O (stereo unspecified)	83% (active)
CCOc1ccc(C(CN2CCOCC2)C(C)=O)cc1OC (stereo unspecified)	81% (active)
COc1cc(/C=C2\SC(=S)N(/C=C/c3nc4ccccc4[nH]c3=O)C2=O)cc(OC)c1OC	44%
O=[N+]([O-])c1ccc(C2N(Cc3ccc(Cl)cc3)CCN2Cc2ccc(Cl)cc2)cc1	99% (active)
O=[N+]([O-])/C(=C/c1ccccc1)c1ccccc1	99% (active)
c1ccc(-c2cc3cc4ccccc4cn3c2)cc1	97% (active)
O=[N+]([O-])c1ccc2nc3ccccc3[n+]([O-])c2c1	100% (active)
O=C(CBr)C(Br)C(Br)c1ccccc1 (stereo unspecified)	100% (active)
Nc1cccc2c1-c1ccccc1C2=O	15%

same assay, conditions: S. cerevisiae bub3 mutant strain, at 50.0 µM, hits give high values

SMILES	growth inhibition
CCC[CH2][Sn]([CH2]CCC)([CH2]CCC)[O]C(=O)C(OC(C)=O)c1ccccc1 (stereo unspecified)	90.2% (active)
COc1ccc2c(c1)C(OC)C1c3c(cc4c(c3-2)OCO4)CCN1C (stereo unspecified)	-6.05%
OCCN1CCNCC1	-23.5% and 13.4%
Cc1nc([N+](=O)[O-])c(Sc2nncc(-c3ccccc3)n2)n1C	97.6% (active)
COC(=O)C(Cc1ccccc1)NC(=O)C(CNC(=O)OCc1ccccc1)C(=O)OCc1ccccc1 (stereo unspecified)	-3.5% and -20.5%
Cn1c(=O)c2[nH]cnc2n(C)c1=O	-3.95% and -2.2%
CCSC(SCC)C(OC(C)=O)C(OC(C)=O)C(COC(C)=O)OC(C)=O (stereo unspecified)	-7.25% and -3.55%
CC1=CC(=O)C=CC1(C)C(Cl)(Cl)Cl (stereo unspecified)	-0.65%
C=CCC1=C(C)C(OC(=O)C=C(C)C)CC1=O (stereo unspecified)	3.6% and -13.3%
CCOC(=O)C(=Cc1ccco1)C(=O)OCC	-4.65% and -9.25%
Nc1c(O)nc[nH]c1=O	4.8% and -10.2%
C=C1C(=O)C2=CC1CCC(=O)C1(C)CCC(OC(C)=O)C(C)(C)C1CC2O (stereo unspecified)	87% (active)
NCCCNCCSSC/C=C\CSSCCNCCCN	7.85% and -2.3%
C1=NCCCN1	18.2% and 3%
CCOc1ccc(C(CN2CCOCC2)C(C)=O)cc1OC (stereo unspecified)	78.7% (active)
COC1OC(COC(C)=O)C(OC(C)=O)C(OC(C)=O)C1NC(=O)N(CCCl)N=O (stereo unspecified)	7.95% and 16.2%
OCCCc1ccncc1	3.25% and -0.55%

SMILES	growth inhibition
CC(C)c1ccc(C(=O)O)cc1	-9% and 5.1%
C[N+](C)(C)CCO	16.5% and 16.8%
COc1cc(/C=C2\SC(=S)N(/C=C/c3nc4ccccc4[nH]c3=O)C2=O)cc(OC)c1OC	-4.8%
O=[N+]([O-])c1ccc(C2N(Cc3ccc(Cl)cc3)CCN2Cc2ccc(Cl)cc2)cc1	87.6% (active)
O=C(CC(=O)c1ccc(Cl)cc1)Cc1ccc2ccccc2n1	52.3% and 51%
O=C(O)C1=C/C(=C(/c2ccccc2)c2cc(C(=O)O)c(O)c3ccccc23)c2ccccc2C1=O	-9.45% and -3.8%
O=C(O)c1cc([N+](=O)[O-])ccc1Nc1ccccc1	18.6% and -3.55%
O=C(NC(=O)c1ccccc1)NC(=O)c1ccccc1	8.35% and -6.25%
O=[N+]([O-])/C(=C/c1ccccc1)c1ccccc1	99.5% (active)
Nc1ccc(CCc2ccc(N)cc2)cc1	7.35% and -18.9%
CC(O)c1nc2c([nH]1)c(=O)n(C)c(=O)n2C (stereo unspecified)	5.7% and -13.9%
c1ccc(-c2cc3cc4ccccc4cn3c2)cc1	86.3% (active)
CN(C)CC1CC(=O)C(CN(C)C)CC1=O (stereo unspecified)	-7.45% and -15.6%
C[N+](C)(C)c1ncnc2c1ncn2C1CC(O)C(CO)O1 (stereo unspecified)	-33% and 10.6%
O=C(OC(=C(c1ccccc1)c1ccccc1)c1ccccc1)c1ccccc1	-0.05% and 5.6%
COc1cc(C)c2c(ccc3ccccc32)n1	10.2% and 16.4%
